The supplement of paper PMC10849652
Targets with a hit are over-represented here; the source holds about 7,900 in all. About 0.6% of all pairs of compound and target were hits. A number with no mark means an inactive call.

Experiments:
Test in all cases: log2 fold change, soluble protein after heating vs DMSO (PISA); higher = thermal stabilisation; K562 cells, 10 uM, 30 min; active = over 0.2 and 3.5 SD of the protein, either way, in both replicates (recomputed)
saracatinib = compound: CN1CCN(CCOc2cc(OC3CCOCC3)c3c(Nc4c(Cl)ccc5c4OCO5)ncnc3c2)CC1 [saracatinib]
In short: (§1)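 K562 cells at 2×10^6 cells/mL were exposed to 10 μM compound for 30 min, then aliquots were heated for 3 min across 48°C-58°C, pooled, and extracted in PBS containing 0.5% NP-40 at 4°C. The supernatant after 21,000xg for 90 min was taken as soluble protein and measured by TMTpro 16plex LC-MS/MS with channel sums equalised. Thermal stability is reported relative to control samples, with values from duplicates. Fold changes are given on a log2 scale.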

sotrastaurin = compound: CN1CCN(c2nc(C3=C(c4c[nH]c5ccccc45)C(=O)NC3=O)c3ccccc3n2)CC1 [sotrastaurin]
In short: as §1

alvocidib = compound: CN1CC[C@H](c2c(O)cc(O)c3c(=O)cc(-c4ccccc4Cl)oc23)[C@H](O)C1 [alvocidib]
In short: as §1

Tubastatin A = compound: CN1CCc2c(c3ccccc3n2Cc2ccc(C(=O)NO)cc2)C1 [Tubastatin A]
In short: as §1

[1] = compound: CNC(=O)C1=CC=CC=C1NC2=NC(=NC=C2Cl)NC3=C(C=C(C=C3)N4CCOCC4)OC
In short: as §1

defactinib = compound: CNC(=O)c1ccc(Nc2ncc(C(F)(F)F)c(NCc3nccnc3N(C)S(C)(=O)=O)n2)cc1 [defactinib]
In short: as §1

rucaparib = compound: CNCc1ccc(-c2[nH]c3cc(F)cc4c3c2CCNC4=O)cc1 [rucaparib]
In short: as §1

[2] = compound: CNc1nc(-c2ccc3c(N)n[nH]c3c2)cc(N2C[C@@H](C(=O)NC3CCCCC3)CC[C@H]2C)n1
In short: as §1

encorafenib = compound: COC(=O)N[C@@H](C)CNc1nccc(-c2cn(C(C)C)nc2-c2cc(Cl)cc(NS(C)(=O)=O)c2F)n1 [encorafenib]
In short: as §1

[3] = compound: COC(=O)[C@H](CCSC)NC(=O)C1=C(C=C(C=C1)NC[C@H](CS)N)C2=CC=CC=C2
In short: as §1

Sequence of UniProt Q5PRF9 (Q5PRF9 whole entry, looked up): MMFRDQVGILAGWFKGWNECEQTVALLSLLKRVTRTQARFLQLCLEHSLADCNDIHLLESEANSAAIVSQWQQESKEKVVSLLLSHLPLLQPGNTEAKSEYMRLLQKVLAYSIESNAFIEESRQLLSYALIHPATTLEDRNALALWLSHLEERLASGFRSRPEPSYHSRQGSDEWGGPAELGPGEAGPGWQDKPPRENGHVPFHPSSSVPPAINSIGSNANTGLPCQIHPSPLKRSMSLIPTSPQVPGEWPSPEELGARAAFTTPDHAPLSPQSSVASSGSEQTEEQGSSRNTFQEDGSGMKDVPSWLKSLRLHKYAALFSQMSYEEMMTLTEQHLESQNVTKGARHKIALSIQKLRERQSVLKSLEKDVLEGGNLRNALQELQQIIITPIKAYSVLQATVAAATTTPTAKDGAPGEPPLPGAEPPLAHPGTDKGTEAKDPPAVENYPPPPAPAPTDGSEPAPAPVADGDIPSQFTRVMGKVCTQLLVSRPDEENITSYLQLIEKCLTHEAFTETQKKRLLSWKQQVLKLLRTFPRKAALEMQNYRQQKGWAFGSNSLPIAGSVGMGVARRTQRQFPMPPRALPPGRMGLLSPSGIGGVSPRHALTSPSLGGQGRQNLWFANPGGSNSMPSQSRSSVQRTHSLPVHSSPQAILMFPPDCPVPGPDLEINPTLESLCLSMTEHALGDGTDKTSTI
Sequence of UniProt A6NEQ0 (A6NEQ0 whole entry, looked up): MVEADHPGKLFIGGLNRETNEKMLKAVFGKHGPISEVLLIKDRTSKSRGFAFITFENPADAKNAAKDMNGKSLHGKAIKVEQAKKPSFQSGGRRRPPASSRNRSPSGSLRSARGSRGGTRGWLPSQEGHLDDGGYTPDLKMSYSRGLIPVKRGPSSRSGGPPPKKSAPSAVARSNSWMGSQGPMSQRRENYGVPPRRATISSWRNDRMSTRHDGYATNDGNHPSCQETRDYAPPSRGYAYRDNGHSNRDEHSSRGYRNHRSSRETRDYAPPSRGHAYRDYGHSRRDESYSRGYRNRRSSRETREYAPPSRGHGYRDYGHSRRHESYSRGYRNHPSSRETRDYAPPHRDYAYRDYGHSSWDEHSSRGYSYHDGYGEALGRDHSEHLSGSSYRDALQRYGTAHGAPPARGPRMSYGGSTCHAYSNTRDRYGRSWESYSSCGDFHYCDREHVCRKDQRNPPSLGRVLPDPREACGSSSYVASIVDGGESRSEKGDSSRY
Sequence of UniProt P54136 (P54136 whole entry, looked up): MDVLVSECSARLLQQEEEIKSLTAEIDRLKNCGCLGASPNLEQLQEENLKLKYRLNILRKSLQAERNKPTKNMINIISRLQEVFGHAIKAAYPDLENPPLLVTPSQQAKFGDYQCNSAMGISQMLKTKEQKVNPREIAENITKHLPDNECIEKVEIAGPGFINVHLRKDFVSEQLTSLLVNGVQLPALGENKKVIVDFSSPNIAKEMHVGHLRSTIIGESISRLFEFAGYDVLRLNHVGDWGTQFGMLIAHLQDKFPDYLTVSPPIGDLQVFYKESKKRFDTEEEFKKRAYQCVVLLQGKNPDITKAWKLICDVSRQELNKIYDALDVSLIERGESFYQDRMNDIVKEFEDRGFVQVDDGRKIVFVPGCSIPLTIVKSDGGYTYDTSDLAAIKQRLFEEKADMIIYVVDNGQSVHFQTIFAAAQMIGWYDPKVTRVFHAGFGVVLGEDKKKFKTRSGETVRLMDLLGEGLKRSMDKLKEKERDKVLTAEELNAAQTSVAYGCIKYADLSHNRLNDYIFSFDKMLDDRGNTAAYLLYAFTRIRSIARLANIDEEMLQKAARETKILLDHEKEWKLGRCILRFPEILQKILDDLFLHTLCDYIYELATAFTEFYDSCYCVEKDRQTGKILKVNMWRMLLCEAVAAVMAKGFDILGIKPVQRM
Sequence of UniProt O75446 (O75446 whole entry, looked up): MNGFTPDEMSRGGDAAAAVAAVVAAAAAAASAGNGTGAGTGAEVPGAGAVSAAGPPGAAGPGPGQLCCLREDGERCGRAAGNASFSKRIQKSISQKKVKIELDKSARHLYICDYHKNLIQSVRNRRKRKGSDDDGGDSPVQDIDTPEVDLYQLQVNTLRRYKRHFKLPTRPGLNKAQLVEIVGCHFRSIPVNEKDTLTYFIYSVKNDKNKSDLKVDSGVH
Sequence of UniProt O95059 (O95059 whole entry, looked up): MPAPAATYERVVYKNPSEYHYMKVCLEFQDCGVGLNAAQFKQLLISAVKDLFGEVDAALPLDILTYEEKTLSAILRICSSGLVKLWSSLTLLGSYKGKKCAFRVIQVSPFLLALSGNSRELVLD
Sequence of UniProt Q8IZE3 (Q8IZE3 whole entry, looked up): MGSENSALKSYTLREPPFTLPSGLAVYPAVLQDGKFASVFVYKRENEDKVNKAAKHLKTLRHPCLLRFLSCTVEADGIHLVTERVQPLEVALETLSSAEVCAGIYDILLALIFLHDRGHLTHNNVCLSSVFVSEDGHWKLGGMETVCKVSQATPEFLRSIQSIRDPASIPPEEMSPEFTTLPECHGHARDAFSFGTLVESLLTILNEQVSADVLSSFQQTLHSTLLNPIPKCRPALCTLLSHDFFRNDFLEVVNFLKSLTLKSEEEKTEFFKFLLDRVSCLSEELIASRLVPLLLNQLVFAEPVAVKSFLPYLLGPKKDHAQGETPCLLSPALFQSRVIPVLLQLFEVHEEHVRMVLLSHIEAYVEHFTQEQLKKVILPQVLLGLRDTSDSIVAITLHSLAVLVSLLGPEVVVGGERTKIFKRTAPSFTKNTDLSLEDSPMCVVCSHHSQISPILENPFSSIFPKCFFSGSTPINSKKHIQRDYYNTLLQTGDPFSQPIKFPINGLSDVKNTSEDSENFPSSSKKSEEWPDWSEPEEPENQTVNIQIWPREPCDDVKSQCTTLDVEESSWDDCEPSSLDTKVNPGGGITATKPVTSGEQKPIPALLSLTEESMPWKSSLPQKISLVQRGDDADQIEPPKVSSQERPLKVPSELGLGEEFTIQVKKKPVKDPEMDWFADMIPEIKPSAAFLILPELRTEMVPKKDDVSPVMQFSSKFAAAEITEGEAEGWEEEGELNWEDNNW
Sequence of UniProt O75582 (O75582 whole entry, looked up): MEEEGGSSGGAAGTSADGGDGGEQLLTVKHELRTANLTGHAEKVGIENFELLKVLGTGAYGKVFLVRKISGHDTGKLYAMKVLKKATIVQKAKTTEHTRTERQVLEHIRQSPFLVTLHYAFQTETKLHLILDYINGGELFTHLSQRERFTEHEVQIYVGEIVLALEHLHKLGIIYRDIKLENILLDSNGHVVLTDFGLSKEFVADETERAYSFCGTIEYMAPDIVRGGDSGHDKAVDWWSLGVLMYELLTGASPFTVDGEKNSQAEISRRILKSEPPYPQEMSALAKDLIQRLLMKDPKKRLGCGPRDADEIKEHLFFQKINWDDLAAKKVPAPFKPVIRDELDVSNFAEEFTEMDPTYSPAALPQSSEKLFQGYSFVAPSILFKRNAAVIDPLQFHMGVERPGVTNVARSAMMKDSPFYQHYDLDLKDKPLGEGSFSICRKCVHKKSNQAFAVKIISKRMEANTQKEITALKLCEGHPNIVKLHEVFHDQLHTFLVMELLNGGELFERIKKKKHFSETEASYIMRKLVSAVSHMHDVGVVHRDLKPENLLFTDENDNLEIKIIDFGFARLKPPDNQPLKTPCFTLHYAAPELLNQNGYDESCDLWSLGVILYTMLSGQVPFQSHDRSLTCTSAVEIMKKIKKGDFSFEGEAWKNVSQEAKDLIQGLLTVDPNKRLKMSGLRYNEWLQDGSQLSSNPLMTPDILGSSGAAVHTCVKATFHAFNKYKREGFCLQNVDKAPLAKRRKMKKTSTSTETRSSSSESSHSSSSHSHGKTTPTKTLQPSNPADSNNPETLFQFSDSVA
Sequence of UniProt P41440 (P41440 whole entry, looked up): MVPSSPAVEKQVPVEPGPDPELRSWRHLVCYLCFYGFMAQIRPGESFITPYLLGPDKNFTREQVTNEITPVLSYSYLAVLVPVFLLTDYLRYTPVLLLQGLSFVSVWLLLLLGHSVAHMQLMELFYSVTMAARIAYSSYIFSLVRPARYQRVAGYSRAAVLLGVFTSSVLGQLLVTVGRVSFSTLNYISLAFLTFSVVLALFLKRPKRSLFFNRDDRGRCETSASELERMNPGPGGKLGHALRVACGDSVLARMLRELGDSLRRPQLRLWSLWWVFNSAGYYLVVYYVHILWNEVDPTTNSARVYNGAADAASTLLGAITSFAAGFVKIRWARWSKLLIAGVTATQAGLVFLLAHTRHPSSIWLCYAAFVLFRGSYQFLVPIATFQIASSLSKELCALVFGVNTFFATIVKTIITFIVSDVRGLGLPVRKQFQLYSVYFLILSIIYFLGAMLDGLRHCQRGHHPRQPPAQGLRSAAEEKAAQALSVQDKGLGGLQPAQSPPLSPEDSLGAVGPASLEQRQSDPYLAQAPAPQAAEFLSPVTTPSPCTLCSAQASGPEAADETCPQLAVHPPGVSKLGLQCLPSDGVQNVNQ
Sequence of UniProt Q04206 (Q04206 whole entry, looked up): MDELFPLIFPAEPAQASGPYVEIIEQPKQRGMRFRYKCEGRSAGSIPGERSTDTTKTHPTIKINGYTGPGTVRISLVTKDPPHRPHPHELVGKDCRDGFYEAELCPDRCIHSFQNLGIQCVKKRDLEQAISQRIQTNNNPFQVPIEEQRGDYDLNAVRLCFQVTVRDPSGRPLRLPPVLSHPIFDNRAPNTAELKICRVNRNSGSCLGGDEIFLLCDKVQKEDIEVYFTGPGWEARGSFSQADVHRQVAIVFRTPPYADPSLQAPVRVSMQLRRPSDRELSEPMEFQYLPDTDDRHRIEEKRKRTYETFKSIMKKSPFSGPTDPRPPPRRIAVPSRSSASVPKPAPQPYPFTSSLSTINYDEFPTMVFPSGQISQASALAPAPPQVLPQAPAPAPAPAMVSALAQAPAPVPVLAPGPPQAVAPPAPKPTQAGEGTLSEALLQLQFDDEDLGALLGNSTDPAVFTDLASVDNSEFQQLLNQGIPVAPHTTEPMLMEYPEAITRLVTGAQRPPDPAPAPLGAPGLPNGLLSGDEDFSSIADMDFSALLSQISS
Sequence of UniProt P60903 (P60903 whole entry, looked up): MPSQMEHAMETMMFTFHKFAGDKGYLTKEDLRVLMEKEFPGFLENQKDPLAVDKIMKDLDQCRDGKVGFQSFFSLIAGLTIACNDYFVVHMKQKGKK

Row | Target | log2 fold change (saracatinib) | log2 fold change (sotrastaurin) | log2 fold change (alvocidib) | log2 fold change (Tubastatin A) | log2 fold change [1] | log2 fold change (defactinib) | log2 fold change (rucaparib) | log2 fold change [2] | log2 fold change (encorafenib) | log2 fold change [3]
1 | RUFY3 isoform 3 (UniProt Q7L099) | -0.054 | -0.036 | -0.133 | 0 | -0.029 | -0.028 | 0.105 | -0.255 | -0.017 | -0.059
2 | RETSAT (UniProt Q6NUM9) | -0.088 | 0.054 | 0.03 | 0.185 | 0.02 | -0.05 | -0.001 | -0.014 | 0.012 | -0.075
3 | RAD51 (UniProt Q06609) | -0.013 | 0.004 | -0.002 | 0.099 | 0.337 (active) | 0.027 | -0.035 | -0.011 | 0.005 | -0.041
4 | RARS (UniProt P54136) | -0.103 | -0.192 | 0.151 | 0.008 | -0.073 | 0.187 | 0.367 | 0.138 | 0.217 | -0.024
5 | RAC3 (UniProt P60763) | 0.036 | 0.11 | -0.042 | -0.081 | -0.064 | 0.011 | -0.134 | 0.085 | -0.07 | 0.027
6 | SEC23IP (UniProt Q9Y6Y8) | -0.097 | -0.048 | -0.157 | 0.043 | -0.092 | -0.156 | -0.019 | -0.045 | 0.058 | 0.025
7 | RBM26 isoform 2 (UniProt Q5T8P6) | -0.01 | -0.193 | -0.226 | 0.094 | -0.074 | -0.489 (active) | -0.039 | 0.025 | 0.03 | -0.032
8 | SELENOH (UniProt Q8IZQ5) | 0.124 | -0.171 | 0.066 | 0.032 | -0.063 | -0.026 | -0.011 | 0.022 | 0.011 | -0.038
9 | RPA3 (UniProt P35244) | 0.015 | -0.014 | -0.04 | 0.022 | 0.181 | -0.054 | -0.048 | 0.015 | 0.06 | 0.014
10 | SEPTIN5 (UniProt Q99719) | 0.051 | 0.001 | -0.042 | -0.035 | -0.022 | 0.008 | -0.036 | 0.003 | -0.007 | -0.006
11 | RAD50 isoform 2 (UniProt Q92878) | 0.012 | -0.024 | -0.084 | -0.025 | 0 | -0.103 | 0.006 | 0.006 | 0.008 | -0.019
12 | SAMD4B (UniProt Q5PRF9) | -0.349 | -0.036 | -0.059 | 0.167 | -0.132 |  |  | 0.096 |  | 
13 | RBM27 (UniProt Q9P2N5) | 0.04 | -0.039 | -0.141 | 0.013 | -0.297 (active) | -0.303 (active) | -0.015 | 0.033 | -0.011 | -0.042
14 | SLC19A1 (UniProt P41440) | 0.012 | -0.173 | 0.06 | -0.021 | -0.035 | -0.061 | -0.179 | -0.048 | 0.041 | -0.003
15 | RAB3IL1 (UniProt Q8TBN0) | 0.007 | -0.02 | 0.06 | -0.02 | 0.023 | -0.042 | -0.005 | 0.001 | -0.03 | -0.022
16 | SEPTIN5 (UniProt G3XAH0) | 0.045 | 0.023 | -0.033 | -0.038 | 0.042 | -0.023 |  | 0.032 |  | 0.028
17 | RPP14 (UniProt O95059) | 0.064 | -0.01 | 0.007 | 0.059 | -0.039 | 0.012 | 0.004 | -0.029 | 0.046 | -0.034
18 | RNF26 (UniProt Q9BY78) |  |  |  |  |  | 0.119 |  |  |  | 0.292
19 | RELA (UniProt Q04206) | 0.027 | -0.036 |  | -0.017 | 0.032 | -0.077 | -0.026 | -0.029 | 0.044 | -0.011

Row | Target | log2 fold change (saracatinib) | log2 fold change (sotrastaurin) | log2 fold change (alvocidib) | log2 fold change (Tubastatin A) | log2 fold change [1] | log2 fold change (defactinib) | log2 fold change (rucaparib) | log2 fold change [2] | log2 fold change (encorafenib) | log2 fold change [3]
20 | RMDN2 isoform 2 (UniProt Q96LZ7) |  |  |  |  |  | -0.218 |  |  |  | -0.206
21 | RBM6 (UniProt P78332) | -0.032 | -0.077 | -0.073 | -0.077 |  |  |  | 0.247 |  | 
22 | RAB3IL1 (UniProt E9PK89) |  | -0.082 | 0.009 | -0.095 | -0.011 | -0.016 | -0.074 |  | 0.084 | 0.045
23 | RAD50, A0A494C0Y7 | -0.101 | 0.048 | -0.026 | -0.079 |  | -0.146 | -0.206 | 0.198 | 0.15 | -0.055
24 | RBMY1E (UniProt A6NEQ0) |  |  | -0.015 | 0.016 | -0.049 |  | -0.055 |  | 0.182 | 
25 | SDCBP isoform 2 (UniProt O00560) | -0.175 | 0.042 |  | -0.301 | 0.115 |  | -0.036 | -0.756 (active) | 0.032 | 
26 | RPAIN isoform 8 (UniProt Q86UA6) | -0.036 | -0.09 | -0.036 | -0.016 |  | -0.231 |  | -0.082 |  | 0.094
27 | RPS6KA5 (UniProt O75582) |  |  |  |  | 0.083 |  | 0.135 |  | 0.148 | 
28 | RALGPS2 (UniProt Q86X27) | -0.042 |  | 0.192 | 0.18 | -0.098 | 0.176 | -0.133 | 0.159 | 0.425 | -0.101
29 | RPS19 (UniProt M0R2L9) |  |  |  | -0.186 |  |  |  |  |  | 
30 | RICTOR isoform 3 (UniProt Q6R327) | 0.087 | 0.708 (active) |  | 0.092 | 0.114 |  | -0.128 | 0.154 | 0.068 | 
31 | SF3B5 (UniProt Q9BWJ5) | -0.382 | 0.055 |  | 0.048 | 0.023 | -0.039 | 0.086 | -0.015 | -0.025 | 0.061
32 | SCLT1 (UniProt Q96NL6) | 0.073 | -0.095 | 0 | 0.116 |  | -0.047 |  | 0.121 |  | -0.087
33 | RBM48 isoform 2 (UniProt Q5RL73) |  | -0.001 | -0.011 | 0.016 | -0.065 |  |  |  |  | 
34 | S100A10 (UniProt P60903) |  | -0.147 | -0.293 | 0.195 |  |  | -0.038 |  | -0.293 | 
35 | SCYL3 isoform 2 (UniProt Q8IZE3) | 0.014 |  | 0.142 | -0.063 | -0.042 | -0.014 | 0.06 | -0.009 | 0.021 | -0.025
36 | RAB3D (UniProt O95716) | 0.295 |  | 0.126 | 0.024 | 0.022 | 0.064 | -0.021 | -0.016 | -0.043 | -0.094
37 | SAP30 (UniProt O75446) | -0.018 | -0.185 | -0.035 |  | 0.121 | -0.003 |  | 0.014 |  | 0.044
